# From PubChem BioAssay (NCATS)
# Results filed as inconclusive are left out. Where a call stands in place of a potency, no number is given. Active and inactive are the calls of the source. Calls follow the shape of the dose curve; as a rule, active = well fitted inhibition curve with a large enough effect; inconclusive = small, poorly fitted or top-dose-only effect; inactive = flat fitted curve, though single readings scatter.
# Tests used:
# Assay in all cases: qHTS profiling for inhibitors of Plasmodium falciparum proliferation (AID 504749); also: nearly all actives have a fitted effect of over 60% in size
# Conditions in all cases: P. falciparum in erythrocytes, SYBR Green DNA, 72 h; series mostly up to 28.7 µM
# [1] = system: ATS189
# In short: (§1)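 Fluorescence of SYBR Green-bound parasite DNA, read at 485/535 nm, served as the growth measure. Infected erythrocytes were cultured with compound 72 h; artemisinin (0.29 uM) and DMSO wells defined the normalization range.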
# [2] = system: ATS95
# In short: as §1
# [3] = system: C2A
# In short: as §1
# [4] = system: CP185
# In short: as §1
# [5] = system: CP191
# In short: as §1
# [6] = system: CP192
# In short: as §1
# [7] = system: CP194
# In short: as §1
# [8] = system: CP201
# In short: as §1
# [9] = system: CP203
# In short: as §1
# [10] = system: CP211
# In short: as §1
# [11] = system: CP215
# In short: as §1
# [12] = system: CP217
# In short: as §1
# [13] = system: CP237
# In short: as §1
# [14] = system: CP238
# In short: as §1
# [15] = system: CP247
# In short: as §1
# [16] = system: CP250
# In short: as §1
# [17] = system: CP252
# In short: as §1
# [18] = system: CP256
# In short: as §1
# [19] = system: CP260
# In short: as §1
# [20] = system: CP262
# In short: as §1
# Potency is read from the fitted curve at half-maximal effect.
SMILES,Potency [1],Potency [2],Potency [3],Potency [4],Potency [5],Potency [6],Potency [7],Potency [8],Potency [9],Potency [10],Potency [11],Potency [12],Potency [13],Potency [14],Potency [15],Potency [16],Potency [17],Potency [18],Potency [19],Potency [20]
CC(=O)N(O)CCCCCNC(=O)CCC(=O)N(O)CCCCCNC(=O)CCC(=O)N(O)CCCCCN,inactive,inactive,inactive,inactive,inactive,inactive,inactive,inactive,inactive,inactive,inactive,inactive,inactive,inactive,inactive,inactive,inactive,inactive,inactive,inactive
C[C@]12CC[C@@H]3c4ccc(O)cc4CC[C@H]3[C@@H]1CC[C@@H]2O,inactive,inactive,inactive,inactive,inactive,inactive,inactive,inactive,inactive,inactive,inactive,inactive,inactive,inactive,inactive,inactive,inactive,inactive,inactive,inactive
O=C(CCN1CCC(c2ccccc2)C1)c1ccc2c(c1)OCCO2 (centres undefined),inactive,inactive,inactive,inactive,inactive,inactive,inactive,inactive,inactive,inactive,inactive,inactive,inactive,inactive,inactive,inactive,inactive,inactive,inactive,inactive
O=C1c2ccccc2C(=O)C1c1ccccc1,inactive,inactive,inactive,inactive,inactive,inactive,inactive,inactive,inactive,inactive,inactive,inactive,inactive,inactive,inactive,inactive,inactive,inactive,inactive,inactive
CCCCCCCCCCCCCCCCCC(=O)OCC(O)CO (centres undefined),inactive,inactive,inactive,inactive,inactive,inactive,inactive,inactive,inactive,inactive,inactive,inactive,inactive,inactive,inactive,inactive,inactive,inactive,inactive,inactive
O=C(COc1ccc(Cl)cc1)N1CCN(Cc2ccc3c(c2)OCO3)CC1,inactive,inactive,inactive,inactive,inactive,inactive,inactive,inactive,inactive,inactive,inactive,inactive,inactive,inactive,inactive,inactive,inactive,inactive,inactive,inactive
CC(C)(CO)[C@@H](O)C(=O)NCCCO,inactive,inactive,inactive,inactive,inactive,inactive,inactive,inactive,inactive,inactive,inactive,inactive,inactive,inactive,inactive,inactive,inactive,inactive,inactive,inactive
CN=C(NC#N)NCCSCc1csc(N=C(N)N)n1,inactive,inactive,inactive,inactive,inactive,inactive,inactive,inactive,inactive,inactive,inactive,inactive,inactive,inactive,inactive,inactive,inactive,inactive,inactive,inactive
C=CCc1ccc(O)c(OC)c1,inactive,inactive,inactive,inactive,inactive,inactive,inactive,inactive,inactive,inactive,inactive,inactive,inactive,inactive,inactive,inactive,inactive,inactive,inactive,inactive
COc1cccc2c1C(=O)c1c(O)c3c(c(O)c1C2=O)C[C@@](O)(C(C)=O)C[C@@H]3O[C@H]1C[C@H](N)[C@H](O)[C@H](C)O1,8.91 µM (active),4.47 µM (active),3.16 µM (active),4.47 µM (active),3.16 µM (active),6.01 µM (active),7.57 µM (active),9.53 µM (active),8.49 µM (active),3.79 µM (active),7.57 µM (active),1 µM (active),1 µM (active),3.98 µM (active),1.41 µM (active),1 µM (active),1.12 µM (active),1 µM (active),1.12 µM (active),
COc1cc(OC)cc(OC)c1,inactive,inactive,inactive,inactive,inactive,inactive,inactive,inactive,inactive,inactive,inactive,inactive,inactive,inactive,inactive,inactive,inactive,inactive,inactive,inactive
Nc1ccc(C(=O)Nc2ccccc2N)cc1,inactive,inactive,inactive,inactive,inactive,inactive,inactive,inactive,inactive,inactive,inactive,inactive,inactive,inactive,inactive,inactive,inactive,inactive,inactive,inactive
